Tests used:
[1] = molecular target: T1, Tyrosine-protein kinase ITK/TSK (Homo sapiens) (UniProt Q08881); details: at 1 µM;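 further: values are mean percent inhibition of ITK from the GSK PKIS screen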
T1 sequence (whole entry): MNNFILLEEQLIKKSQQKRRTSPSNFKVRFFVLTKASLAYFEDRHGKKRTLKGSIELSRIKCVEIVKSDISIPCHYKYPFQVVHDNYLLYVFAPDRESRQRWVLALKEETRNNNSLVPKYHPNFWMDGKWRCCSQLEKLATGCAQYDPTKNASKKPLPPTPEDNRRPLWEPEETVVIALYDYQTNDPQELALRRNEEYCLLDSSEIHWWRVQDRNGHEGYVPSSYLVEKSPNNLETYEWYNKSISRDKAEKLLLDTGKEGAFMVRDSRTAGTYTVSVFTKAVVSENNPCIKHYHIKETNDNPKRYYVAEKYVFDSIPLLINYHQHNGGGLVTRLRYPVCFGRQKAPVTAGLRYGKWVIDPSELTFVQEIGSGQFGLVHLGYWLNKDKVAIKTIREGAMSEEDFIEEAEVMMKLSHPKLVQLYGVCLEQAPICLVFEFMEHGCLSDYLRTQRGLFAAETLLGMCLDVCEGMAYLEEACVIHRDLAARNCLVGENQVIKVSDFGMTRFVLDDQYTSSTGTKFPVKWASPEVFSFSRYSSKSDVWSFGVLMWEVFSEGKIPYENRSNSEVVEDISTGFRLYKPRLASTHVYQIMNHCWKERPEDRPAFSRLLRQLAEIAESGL

[2] = molecular target: Tyrosine-protein kinase JAK1 (Homo sapiens) (UniProt P23458); details: at 0.1 µM
[3] = molecular target: Tyrosine-protein kinase JAK1 (Homo sapiens) (UniProt P23458); details: at 1 µM
[4] = molecular target: Tyrosine-protein kinase JAK2 (Homo sapiens) (UniProt O60674); details: at 0.1 µM
[5] = molecular target: Tyrosine-protein kinase JAK2 (Homo sapiens) (UniProt O60674); details: at 1 µM
[6] = molecular target: T2, Tyrosine-protein kinase JAK3 (Homo sapiens) (UniProt P52333); details: at 0.1 µM
T2 sequence (whole entry): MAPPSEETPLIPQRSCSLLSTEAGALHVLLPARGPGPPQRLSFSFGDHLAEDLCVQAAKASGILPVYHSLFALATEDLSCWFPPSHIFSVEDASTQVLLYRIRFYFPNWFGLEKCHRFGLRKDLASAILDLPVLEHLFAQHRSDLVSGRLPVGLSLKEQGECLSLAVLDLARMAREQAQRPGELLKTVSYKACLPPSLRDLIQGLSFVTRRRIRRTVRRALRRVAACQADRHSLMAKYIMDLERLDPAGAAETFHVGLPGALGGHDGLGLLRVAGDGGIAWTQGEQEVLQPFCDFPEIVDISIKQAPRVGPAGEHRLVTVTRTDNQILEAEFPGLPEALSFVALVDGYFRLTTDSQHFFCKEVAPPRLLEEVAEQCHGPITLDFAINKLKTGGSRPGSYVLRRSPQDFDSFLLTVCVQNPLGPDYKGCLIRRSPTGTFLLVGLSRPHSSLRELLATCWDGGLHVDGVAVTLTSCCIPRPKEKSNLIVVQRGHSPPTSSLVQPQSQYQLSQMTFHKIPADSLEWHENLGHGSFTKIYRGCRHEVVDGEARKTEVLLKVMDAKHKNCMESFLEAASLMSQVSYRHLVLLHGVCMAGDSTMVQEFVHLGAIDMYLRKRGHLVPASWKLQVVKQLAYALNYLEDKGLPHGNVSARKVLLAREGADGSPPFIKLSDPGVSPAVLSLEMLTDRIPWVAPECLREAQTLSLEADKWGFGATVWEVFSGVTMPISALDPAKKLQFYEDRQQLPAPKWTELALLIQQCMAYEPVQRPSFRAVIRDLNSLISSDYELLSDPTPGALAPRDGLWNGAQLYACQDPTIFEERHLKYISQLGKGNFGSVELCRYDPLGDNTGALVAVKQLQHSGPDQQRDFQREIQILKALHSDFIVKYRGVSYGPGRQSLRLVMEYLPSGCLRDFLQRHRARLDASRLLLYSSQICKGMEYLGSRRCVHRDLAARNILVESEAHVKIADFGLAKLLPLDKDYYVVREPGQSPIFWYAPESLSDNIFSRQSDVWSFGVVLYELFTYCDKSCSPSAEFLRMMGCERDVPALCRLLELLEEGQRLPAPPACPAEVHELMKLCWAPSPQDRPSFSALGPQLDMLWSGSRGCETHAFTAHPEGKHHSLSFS

[7] = molecular target: T2, Tyrosine-protein kinase JAK3 (Homo sapiens); details: at 1 µM
[8] = molecular target: Vascular endothelial growth factor receptor 2 (Homo sapiens) (UniProt P35968); details: at 0.1 µM
[9] = molecular target: Vascular endothelial growth factor receptor 2 (Homo sapiens) (UniProt P35968); details: at 1 µM
[10] = molecular target: Mast/stem cell growth factor receptor Kit (Homo sapiens) (UniProt P10721); details: at 0.1 µM
[11] = molecular target: Mast/stem cell growth factor receptor Kit (Homo sapiens) (UniProt P10721); details: at 1 µM
[12] = tested on: Mast/stem cell growth factor receptor Kit (Homo sapiens), P10721 [D816V]; details: at 0.1 µM
[13] = tested on: Mast/stem cell growth factor receptor Kit (Homo sapiens), P10721 [D816V]; details: at 1 µM
[14] = tested on: Mast/stem cell growth factor receptor Kit (Homo sapiens), P10721 [T670I]; details: at 0.1 µM
[15] = tested on: Mast/stem cell growth factor receptor Kit (Homo sapiens), P10721 [T670I]; details: at 1 µM
[16] = tested on: Mast/stem cell growth factor receptor Kit (Homo sapiens), P10721 [V560G]; details: at 0.1 µM
[17] = tested on: Mast/stem cell growth factor receptor Kit (Homo sapiens), P10721 [V560G]; details: at 1 µM
[18] = molecular target: Tyrosine-protein kinase Lck (Homo sapiens) (UniProt P06239); details: at 0.1 µM
[19] = molecular target: Tyrosine-protein kinase Lck (Homo sapiens) (UniProt P06239); details: at 1 µM
[20] = molecular target: Leukocyte tyrosine kinase receptor (Homo sapiens) (UniProt P29376); details: at 0.1 µM
Sequence of Leukocyte tyrosine kinase receptor (Homo sapiens) (P29376 whole entry): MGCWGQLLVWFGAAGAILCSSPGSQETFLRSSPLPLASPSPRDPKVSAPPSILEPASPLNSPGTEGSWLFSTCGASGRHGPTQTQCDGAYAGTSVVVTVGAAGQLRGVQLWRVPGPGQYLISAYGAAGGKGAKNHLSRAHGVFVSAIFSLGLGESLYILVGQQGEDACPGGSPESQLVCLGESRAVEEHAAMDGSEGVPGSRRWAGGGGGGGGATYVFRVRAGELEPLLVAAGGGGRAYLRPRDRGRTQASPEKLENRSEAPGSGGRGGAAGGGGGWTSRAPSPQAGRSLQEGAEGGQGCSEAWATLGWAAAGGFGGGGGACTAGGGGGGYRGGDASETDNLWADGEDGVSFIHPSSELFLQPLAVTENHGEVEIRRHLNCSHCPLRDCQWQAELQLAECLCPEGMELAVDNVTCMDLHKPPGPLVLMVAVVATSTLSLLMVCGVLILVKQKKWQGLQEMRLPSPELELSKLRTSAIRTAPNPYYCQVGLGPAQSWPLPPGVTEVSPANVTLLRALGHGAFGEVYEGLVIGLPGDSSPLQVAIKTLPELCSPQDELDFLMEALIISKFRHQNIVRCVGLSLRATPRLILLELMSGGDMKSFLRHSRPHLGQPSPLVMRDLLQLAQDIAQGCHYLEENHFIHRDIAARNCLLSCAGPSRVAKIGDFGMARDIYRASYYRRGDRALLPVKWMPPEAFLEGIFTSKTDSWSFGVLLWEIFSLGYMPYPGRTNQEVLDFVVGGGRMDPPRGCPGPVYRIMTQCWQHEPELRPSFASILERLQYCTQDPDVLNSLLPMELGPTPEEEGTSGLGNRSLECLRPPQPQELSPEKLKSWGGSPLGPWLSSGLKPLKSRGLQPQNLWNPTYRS

Sequence of Tyrosine-protein kinase JAK1 (Homo sapiens) (P23458 whole entry): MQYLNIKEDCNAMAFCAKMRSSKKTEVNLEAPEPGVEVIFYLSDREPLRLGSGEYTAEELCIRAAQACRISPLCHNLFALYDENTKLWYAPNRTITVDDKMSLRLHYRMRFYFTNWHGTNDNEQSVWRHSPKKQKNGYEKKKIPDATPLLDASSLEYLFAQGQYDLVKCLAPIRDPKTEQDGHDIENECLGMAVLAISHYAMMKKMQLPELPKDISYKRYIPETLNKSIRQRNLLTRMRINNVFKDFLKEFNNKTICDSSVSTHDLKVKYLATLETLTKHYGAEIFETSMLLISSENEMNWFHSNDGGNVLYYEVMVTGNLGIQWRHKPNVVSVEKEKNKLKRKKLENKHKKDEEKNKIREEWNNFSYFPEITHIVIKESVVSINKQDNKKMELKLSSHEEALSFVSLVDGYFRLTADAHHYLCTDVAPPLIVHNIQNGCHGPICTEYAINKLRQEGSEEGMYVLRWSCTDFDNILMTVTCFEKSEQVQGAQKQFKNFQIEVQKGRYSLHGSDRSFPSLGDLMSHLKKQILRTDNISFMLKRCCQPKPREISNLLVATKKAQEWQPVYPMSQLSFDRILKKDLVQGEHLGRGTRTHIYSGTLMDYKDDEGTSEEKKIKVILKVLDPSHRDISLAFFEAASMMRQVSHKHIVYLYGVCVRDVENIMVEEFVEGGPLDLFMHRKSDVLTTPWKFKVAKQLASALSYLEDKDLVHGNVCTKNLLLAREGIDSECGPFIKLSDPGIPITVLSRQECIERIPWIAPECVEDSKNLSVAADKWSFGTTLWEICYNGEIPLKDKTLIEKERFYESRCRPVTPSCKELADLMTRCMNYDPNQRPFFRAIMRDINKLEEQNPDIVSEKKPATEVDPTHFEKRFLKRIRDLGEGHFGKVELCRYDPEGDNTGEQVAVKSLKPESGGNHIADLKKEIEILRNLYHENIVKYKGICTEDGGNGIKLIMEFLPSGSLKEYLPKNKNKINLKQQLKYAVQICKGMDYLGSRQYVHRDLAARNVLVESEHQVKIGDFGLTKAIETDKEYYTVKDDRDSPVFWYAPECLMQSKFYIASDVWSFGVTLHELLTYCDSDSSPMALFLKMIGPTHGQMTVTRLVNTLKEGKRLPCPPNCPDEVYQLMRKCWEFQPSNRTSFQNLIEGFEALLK
Sequence of Mast/stem cell growth factor receptor Kit (Homo sapiens) (P10721 whole entry): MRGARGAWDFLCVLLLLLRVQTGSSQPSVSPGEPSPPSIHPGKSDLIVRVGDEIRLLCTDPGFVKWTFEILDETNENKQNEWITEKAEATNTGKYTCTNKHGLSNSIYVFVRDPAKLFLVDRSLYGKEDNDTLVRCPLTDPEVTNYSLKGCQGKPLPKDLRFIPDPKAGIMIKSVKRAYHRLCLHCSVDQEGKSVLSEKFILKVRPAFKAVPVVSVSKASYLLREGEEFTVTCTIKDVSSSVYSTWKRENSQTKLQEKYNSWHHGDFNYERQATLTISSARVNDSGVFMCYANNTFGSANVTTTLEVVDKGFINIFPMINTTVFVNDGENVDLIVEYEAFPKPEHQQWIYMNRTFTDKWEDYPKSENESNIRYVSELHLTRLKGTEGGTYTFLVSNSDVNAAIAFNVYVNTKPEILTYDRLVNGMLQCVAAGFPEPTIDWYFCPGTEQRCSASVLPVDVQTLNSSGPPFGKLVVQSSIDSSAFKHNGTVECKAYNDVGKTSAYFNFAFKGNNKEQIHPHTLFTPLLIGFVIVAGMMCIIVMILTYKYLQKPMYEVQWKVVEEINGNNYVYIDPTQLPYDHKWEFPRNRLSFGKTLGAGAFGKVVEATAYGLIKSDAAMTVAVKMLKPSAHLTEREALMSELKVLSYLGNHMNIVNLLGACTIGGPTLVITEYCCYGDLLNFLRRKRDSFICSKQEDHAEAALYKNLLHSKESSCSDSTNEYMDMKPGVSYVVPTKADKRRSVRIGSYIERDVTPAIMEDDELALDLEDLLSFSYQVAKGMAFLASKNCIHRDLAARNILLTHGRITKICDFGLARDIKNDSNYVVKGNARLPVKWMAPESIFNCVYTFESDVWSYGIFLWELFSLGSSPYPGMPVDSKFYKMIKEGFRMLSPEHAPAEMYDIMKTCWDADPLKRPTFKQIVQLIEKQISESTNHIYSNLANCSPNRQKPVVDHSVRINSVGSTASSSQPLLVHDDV
Sequence of Tyrosine-protein kinase Lck (Homo sapiens) (P06239 2-509 limits assumed): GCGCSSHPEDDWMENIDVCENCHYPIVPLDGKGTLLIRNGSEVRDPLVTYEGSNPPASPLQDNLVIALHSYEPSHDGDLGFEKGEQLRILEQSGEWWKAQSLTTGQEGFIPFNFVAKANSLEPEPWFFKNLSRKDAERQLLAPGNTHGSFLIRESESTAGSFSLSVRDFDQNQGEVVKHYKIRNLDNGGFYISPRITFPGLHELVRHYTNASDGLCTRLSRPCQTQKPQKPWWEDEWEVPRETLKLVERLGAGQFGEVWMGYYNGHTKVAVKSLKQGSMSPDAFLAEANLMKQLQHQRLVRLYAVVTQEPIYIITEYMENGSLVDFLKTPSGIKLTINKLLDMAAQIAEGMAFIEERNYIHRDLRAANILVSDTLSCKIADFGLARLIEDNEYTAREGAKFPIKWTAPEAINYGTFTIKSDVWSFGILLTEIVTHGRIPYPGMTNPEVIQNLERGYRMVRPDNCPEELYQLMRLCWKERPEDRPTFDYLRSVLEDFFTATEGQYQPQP
Sequence of Mast/stem cell growth factor receptor Kit (Homo sapiens), P10721 [V560G] (P10721 whole entry V560G): as the sequence (P10721 whole entry) above, with V560G counted along it
Sequence of Vascular endothelial growth factor receptor 2 (Homo sapiens) (P35968 whole entry): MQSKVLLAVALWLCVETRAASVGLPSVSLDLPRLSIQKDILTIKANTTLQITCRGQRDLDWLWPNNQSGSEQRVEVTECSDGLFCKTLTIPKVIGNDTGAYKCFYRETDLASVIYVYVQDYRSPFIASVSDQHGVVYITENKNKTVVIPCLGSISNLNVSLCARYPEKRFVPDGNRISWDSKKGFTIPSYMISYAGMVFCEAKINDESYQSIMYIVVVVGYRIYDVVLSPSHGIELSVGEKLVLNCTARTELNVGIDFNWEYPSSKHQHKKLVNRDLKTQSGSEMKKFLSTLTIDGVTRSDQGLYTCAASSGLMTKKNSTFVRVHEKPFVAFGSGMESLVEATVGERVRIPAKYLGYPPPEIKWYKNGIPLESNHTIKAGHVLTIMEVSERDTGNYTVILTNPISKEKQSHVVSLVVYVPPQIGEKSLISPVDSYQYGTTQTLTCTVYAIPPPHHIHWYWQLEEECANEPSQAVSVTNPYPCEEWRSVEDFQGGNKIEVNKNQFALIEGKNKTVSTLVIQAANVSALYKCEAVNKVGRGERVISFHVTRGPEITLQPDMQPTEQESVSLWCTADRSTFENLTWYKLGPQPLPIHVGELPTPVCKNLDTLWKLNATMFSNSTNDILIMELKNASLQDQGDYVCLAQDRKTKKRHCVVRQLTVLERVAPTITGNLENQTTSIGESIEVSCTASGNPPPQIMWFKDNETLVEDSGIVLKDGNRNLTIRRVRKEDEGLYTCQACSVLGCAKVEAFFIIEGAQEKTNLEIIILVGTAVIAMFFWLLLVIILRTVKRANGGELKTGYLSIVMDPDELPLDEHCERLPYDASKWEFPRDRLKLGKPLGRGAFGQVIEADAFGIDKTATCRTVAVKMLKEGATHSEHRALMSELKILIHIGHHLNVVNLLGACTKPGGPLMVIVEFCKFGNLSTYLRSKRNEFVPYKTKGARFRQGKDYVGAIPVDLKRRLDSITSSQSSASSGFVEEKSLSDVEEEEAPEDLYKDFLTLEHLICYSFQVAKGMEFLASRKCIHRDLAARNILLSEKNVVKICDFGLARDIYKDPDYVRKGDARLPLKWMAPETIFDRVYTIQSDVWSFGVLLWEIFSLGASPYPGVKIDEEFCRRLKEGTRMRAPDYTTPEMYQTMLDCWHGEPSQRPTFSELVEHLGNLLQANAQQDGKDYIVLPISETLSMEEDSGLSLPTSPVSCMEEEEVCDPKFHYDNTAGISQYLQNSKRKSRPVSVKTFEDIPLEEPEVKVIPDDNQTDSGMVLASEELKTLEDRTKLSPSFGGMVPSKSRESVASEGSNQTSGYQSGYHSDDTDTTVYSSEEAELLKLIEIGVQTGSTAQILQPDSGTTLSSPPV
Sequence of Mast/stem cell growth factor receptor Kit (Homo sapiens), P10721 [D816V] (P10721 whole entry D816V): as the sequence (P10721 whole entry) above, with D816V counted along it
Sequence of Mast/stem cell growth factor receptor Kit (Homo sapiens), P10721 [T670I] (P10721 whole entry T670I): as the sequence (P10721 whole entry) above, with T670I counted along it

SMILES	inhibition [1]	inhibition [2]	inhibition [3]	inhibition [4]	inhibition [5]	inhibition [6]	inhibition [7]	inhibition [8]	inhibition [9]	inhibition [10]	inhibition [11]	inhibition [12]	inhibition [13]	inhibition [14]	inhibition [15]	inhibition [16]	inhibition [17]	inhibition [18]	inhibition [19]	inhibition [20]
CC(=O)Nc1cccc(C#Cc2cncnc2Nc2ccc(OCc3cccc(F)c3)c(Cl)c2)c1	2.79%	6.03%	3.66%	4.37%	6.59%	0.59%	4.13%	9.03%	12.6%	1.83%	2.18%	1.33%	0.94%	0.96%	-0.24%	2.26%	5.18%	1.97%	3.76%	0.86%
COC(=O)Nc1nc2ccc(S(=O)(=O)c3ccc(NC(=O)Nc4cc(C(F)(F)F)ccc4F)cc3)cc2[nH]1	2.62%	0.99%	-1.29%	1.28%	1.9%	-1.12%	0.84%	4.59%	6.23%	2.47%	-0.26%	3.87%	5.14%	1.09%	-0.17%	-0.14%	0.67%	2.26%	3.94%	1.63%
c1cc(-c2cnn3nc(N4CCOCC4)ccc23)nc(NC2CC2)n1	3.22%	0.54%	-6.96%	2.21%	1.85%	-1.14%	-0.05%	12.9%	48%	6.83%	20.9%	0.53%	4.82%	7.12%	3.28%	4.27%	5%	1.31%	3.4%	2.15%
NS(=O)(=O)c1ccc(N/N=C2\C(=O)Nc3ccc4ncccc4c32)cc1	18.5%	2.63%	17.3%	1.52%	22.4%	14.2%	67.7%	61.6%	88.6%	63.8%	90.7%	5.95%	23.6%	10.2%	69.4%	3.66%	36.8%	5.5%	30.1%	2.17%
Fc1cccc(COc2ccc(Nc3ncnc4sc(-c5ccco5)cc34)cc2Cl)c1	3.14%	0.17%	3.56%	1.34%	1.22%	-3.93%	-1.55%	3.37%	10.4%	6.1%	6.21%	3.37%	6.34%	2.63%	3.7%	-0.3%	0.57%	3.21%	5.67%	3.44%
N#Cc1c(NC(=O)c2ccc(F)cc2)sc2c1CCCC2	0.63%	1.63%	6.11%	-0.41%	0.9%	0.53%	2.52%	4.31%	6.96%	6.24%	5.86%	-0.47%	2.78%	-0.92%	1.72%	-0.83%	0.9%	0.7%	0.45%	1.24%
CNC(=O)c1cc(-c2ccc(F)cc2)cc(-c2ccc(S(=O)(=O)N3CCCC3)cc2)c1N	0.87%	0.17%	1.74%	1.75%	3.18%	-1.74%	-0.38%	1.67%	6.2%	3.86%	3.53%	3.32%	1.27%	3.02%	1.68%	-2.57%	1.97%	2.58%	2.91%	2.81%

Source: ChEMBL document CHEMBL1961873, “Compounds: GSK PKIS; Assays: Nanosyn kinase panel” (2012)
